The nature of the test: EMT-state selective cytotoxicity in co-culture – imaging, PC-3E GFP, TEM4-18 mCherry, primary screen (AID 1345086).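 As to all read-outs here: cells exposed to compound for 72 h before imaging.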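 As to red/green cell ratio (normalised): normalised mesenchymal count divided by normalised epithelial count so high means epithelial killing.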 As to conditions: PC-3E GFP / TEM4-18 mCherry co-culture, imaging cell counts, at 1 µM; for red/green cell ratio (normalised): actives lie on both sides, counts scaled to control wells, 1 = unselective.
[1] abbreviates: measured here: epithelial PC-3E GFP cell survival.
Where [2] appears, read: measured here: mesenchymal TEM4-18 mCherry cell survival.

The source made the active and inactive calls.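 The calls were made as follows: active = compounds killing one labelled cell type while sparing the other, by normalised counts and ratio limits, not self-fluorescent; inactive = the rest.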

`Cc1c(F)c(F)cc2c(=O)n(N)c(=O)n(C3CC3)c12`: the red/green cell ratio (normalised) is 0.9 (inactive). The normalised cell number under setting [1] stood at 0.79. This compound also registered a normalised cell number under setting [2] of 0.71.

For the compound `COC1=CC(=O)OC1(O)C(C)C` (stereo not given), the red/green cell ratio (normalised) is 1.07 (inactive). This compound also had a normalised cell number under setting [1] of 0.83. Under setting [2], this compound displayed a normalised cell number of 0.89.

For `CCO[C@H]1OC(C(=O)OC)C(OC(=O)CCC(=O)O)[C@H](OC(=O)c2ccccc2)[C@@H]1OC(=O)c1ccccc1` (stereo not given in full), the red/green cell ratio (normalised) was 0.91 (inactive). Moreover, the normalised cell number under setting [1] stood at 1.18. Also, the normalised cell number under setting [2] came to 1.07.

With `COC(=O)/C=C/C(C)=C/C=C/C(C)=C/C=C/C=C(C)/C=C/C=C(C)/C=C/C(=O)O`, the red/green cell ratio (normalised) was 0.81 (inactive). Further, under setting [1], the normalised cell number stood at 1.29. For the same compound, the normalised cell number under setting [2] was found to be 1.05.

For the compound `CC(=O)OC1CCC2(C)C3CC(=O)C4(C)C(CC5OC6(CCC(C)CO6)[C@@H](C)C54)C3CC[C@H]2C1` (stereo not given in full), the red/green cell ratio (normalised) is 0.89 (inactive). Besides, under setting [1], the normalised cell number was found to be 1.05. The same compound showed a normalised cell number under setting [2] of 0.93.

`CC[C@H](C)/C=C/C1=CC2=C(Cl)C(=O)[C@@]3(C)OC(=O)C(C(=O)[C@@H](C)[C@@H](C)O)=C3C2=CO1`: the red/green cell ratio (normalised) was 0.99 (inactive). Moreover, the normalised cell number under setting [1] was 0.92. This compound also registered a normalised cell number under setting [2] of 0.91.

For the compound `Oc1ccc2ccccc2c1Oc1ccc2ccccc2c1`, the red/green cell ratio (normalised) is 0.92 (inactive). The normalised cell number under setting [1] worked out at 0.86. Further, the normalised cell number under setting [2] came out at 0.79.

As for `CC1(C)C[C@H]2[C@@]1(O)[C@@H](O)C[C@]1(C)[C@H](O)C=C[C@]21CO`, the red/green cell ratio (normalised) was 0.9 (inactive). Under setting [1], the normalised cell number stood at 1.19. This compound had a normalised cell number under setting [2] of 1.07.

In the case of `Cc1ccc(S[C@H]2OC3COC(c4ccccc4)OC3[C@@H]3OC(=O)N[C@H]23)cc1` (stereo not given in full), the red/green cell ratio (normalised) is 1.55 (inactive). Under setting [1], this compound gave a normalised cell number of 0.36. For the same compound, the normalised cell number under setting [2] was 0.55.

`O=C(NCc1ccccc1)C1O[C@H](NCc2ccccc2)[C@@H](O)[C@@H](O)C1O` (stereo not given in full): the red/green cell ratio (normalised) was 1.04 (inactive). The compound also gave a normalised cell number under setting [1] of 1.09. Under setting [2], the normalised cell number is 1.13.

`Cc1cc2c(CO)cc(O)cc2o1`: the red/green cell ratio (normalised) was 1 (inactive). Besides, the normalised cell number under setting [1] is 0.92. The normalised cell number under setting [2] is 0.92.

Take `CCN1CC(CCN2CCOCC2)C(C(c2ccccc2)c2ccccc2)C1=O` (stereo not given): the red/green cell ratio (normalised) is 0.72 (inactive). In addition, the normalised cell number under setting [1] is 1.12. The compound also showed a normalised cell number under setting [2] of 0.81.

As for `CC1(C)S[C@@H]2[C@H](NC(=O)C(NC(=O)N3CCNC3=O)c3ccccc3)C(=O)N2C1C(=O)O` (stereo not given in full), the red/green cell ratio (normalised) is 0.99 (inactive). Moreover, the normalised cell number under setting [1] came out at 1.15. Further, under setting [2], the normalised cell number is 1.14.

On to `CO[C@H]1/C=C/C[C@@H](C)OC(=O)c2c(O)cc(O)cc2CC(=O)CCC1`, for which the red/green cell ratio (normalised) was 1.01 (inactive). The compound also came in with a normalised cell number under setting [1] of 0.98. The compound also yielded a normalised cell number under setting [2] of 0.98.

In the case of `COC(=O)NC1[C@@H](O)C(O)C(CO)O[C@H]1Sc1ccccc1` (stereo not given in full), the red/green cell ratio (normalised) is 0.91 (inactive). This compound showed a normalised cell number under setting [1] of 1.06. Further, the normalised cell number under setting [2] amounted to 0.96.

`COc1ccc2oc(-c3ccccc3)c(OC)c(=O)c2c1`: the red/green cell ratio (normalised) is 0.79 (inactive). In addition, the normalised cell number under setting [1] was 1.37. Moreover, the normalised cell number under setting [2] is 1.08.

Take `Nc1ccc(Oc2ccccc2)cc1`: the red/green cell ratio (normalised) is 0.95 (inactive). The same compound registered a normalised cell number under setting [1] of 0.99. Under setting [2], this compound had a normalised cell number of 0.94.

In the case of `CC1O[C@@H](Oc2c(-c3ccc(O)c(O)c3)oc3cc(O)cc(O)c3c2=O)[C@H](O)[C@H](O)[C@H]1O` (stereo not given in full), the red/green cell ratio (normalised) is 1.01 (inactive). This compound also showed a normalised cell number under setting [1] of 1.01. Also, under setting [2], the normalised cell number was 1.02.

With `Cc1[nH]cc[n+]1CC1CCC2C(C1=O)c1ccccc1N2C` (stereo not given), the red/green cell ratio (normalised) was 0.73 (inactive). Moreover, under setting [1], the normalised cell number came out at 1.19. The compound also registered a normalised cell number under setting [2] of 0.87.

Turning to `C[C@H]1C(=O)CCC2[C@]3(C)CC[C@@]4(C)C5CC(C)(C)CC[C@]5(C)CC[C@]4(C)C3CC[C@@]21C` (stereo not given in full), the red/green cell ratio (normalised) is 1.06 (inactive). The normalised cell number under setting [1] came out at 1.06. Besides, the normalised cell number under setting [2] turned out to be 1.13.

Regarding `Clc1ccc(Br)cc1OCC1CCCNC1` (stereo not given), the red/green cell ratio (normalised) was 0.91 (inactive). The compound further showed a normalised cell number under setting [1] of 1.28. Besides, the normalised cell number under setting [2] was determined as 1.17.

As to `C[C@H]1OC(n2cc(F)c(=O)[nH]c2=O)C(O)[C@@H]1O` (stereo not given in full), the red/green cell ratio (normalised) was 0.91 (inactive). Besides, the normalised cell number under setting [1] was found to be 1.27. Under setting [2], this compound gave a normalised cell number of 1.16.

Turning to `O=C(O)CS`, the red/green cell ratio (normalised) was 1.05 (inactive). Further, the normalised cell number under setting [1] was found to be 1.25. The normalised cell number under setting [2] was 1.3.

For the compound `Clc1ccc(Br)cc1/C=C/C1CCCNC1` (stereo not given), the red/green cell ratio (normalised) was 0.95 (inactive). Under setting [1], this compound displayed a normalised cell number of 1.16. Moreover, the normalised cell number under setting [2] is 1.1.

Take `C=C(C)[C@@H]1CC[C@]2(C)CC[C@]3(C)[C@@H](CCC4[C@@]5(C)CC[C@H](O)C(C)(C)C5CC[C@]43C)C12` (stereo not given in full): the red/green cell ratio (normalised) was 1.12 (inactive). This compound returned a normalised cell number under setting [1] of 0.95. In addition, under setting [2], the normalised cell number stood at 1.07.

Turning to `CO/C(C)=C1/C(=O)C(CO)OC1O` (stereo not given), the red/green cell ratio (normalised) was 1.02 (inactive). Moreover, under setting [1], the normalised cell number was 0.93. Besides, under setting [2], the normalised cell number stood at 0.95.

As to `CC(C)c1c(O)ccc2c1CCC1C(C)(C)CCC[C@]21C` (stereo not given in full), the red/green cell ratio (normalised) was 0.99 (inactive). The same compound showed a normalised cell number under setting [1] of 1.08. The compound also returned a normalised cell number under setting [2] of 1.07.

Turning to `CCN(Cc1cccc(S(=O)(=O)O)c1)c1cccc(C(=C2C=CC(=[N+](CC)Cc3cccc(S(=O)(=O)O)c3)C=C2)c2ccc(O)cc2S(=O)(=O)[O-])c1`, the red/green cell ratio (normalised) was 0.88 (inactive). The normalised cell number under setting [1] came out at 1.26. For the same compound, the normalised cell number under setting [2] turned out to be 1.11.

Take `CCC(CCC(C)[C@H]1CCC2C3CC=C4C[C@@H](OC(C)=O)CC[C@]4(C)C3CC[C@@]21C)C(C)C` (stereo not given in full): the red/green cell ratio (normalised) was 0.94 (inactive). Under setting [1], this compound came in with a normalised cell number of 1.1. Under setting [2], this compound had a normalised cell number of 1.03.

For the compound `CC(=O)OC1CCC2(C)C(=CC=C3C2CCC2(C)C3CCC2C(C)/C=C/C(C)C(C)C)C1(C)C` (stereo not given), the red/green cell ratio (normalised) is 1.04 (inactive). Under setting [1], this compound registered a normalised cell number of 0.92. For the same compound, under setting [2], the normalised cell number amounted to 0.96.

The values above are taken from PubChem BioAssay.
